# This is one part of a sample in which the strongest signals are shown more often than they occur.
# B1: Gal 9 (Homo sapiens), O00182 (protein)
# chain: MAFSGSQAPYLSPAVPFSGTIQGGLQDGLQITVNGTVLSSSGTRFAVNFQTGFSGNDIAFHFNPRFEDGGYVVCNTRQNGSWGPEERKTHMPFQKGMPFDLCFLVQSSDFKVMVNGILFVQYFHRVPFHRVDTISVNGSVQLSYISFQNPRTVPVQPAFSTVPFSQPVCFPPRPRGRRQKPPGVWPANPAPITQTVIHTVQSAPGQMFSTPAIPPMMYPHPAYPMPFITTILGGLYPSKSILLSGTVLPSAQRFHINLCSGNHIAFHLNPRFDENAVVRNTQIDNSWGSEERSLPRKMPFVRGQSFSVWILCEAHCLKVAVDGQHLFEYYHRLRNLPTINRLEVGGDIQLTHVQT
# What was measured:
# Test in all cases: glycan array binding signal (z-score within array); higher = stronger binding
# Settings in all cases: glycan notation: IUPAC condensed, linker removed
# [1] = biological target: Gal(b1-4)GlcNAc(b1-3)Gal(b1-4)GlcNAc(b1-3)Gal(b1-4)GlcNAc(b1-3)Gal(b1-4)GlcNAc(b1-3)Gal(b1-4)GlcNAc(b1-3)Gal(b1-4)GlcNAc(b1-2)Man(a1-3)[Gal(b1-4)GlcNAc(b1-3)Gal(b1-4)GlcNAc(b1-3)Gal(b1-4)GlcNAc(b1-3)Gal(b1-4)GlcNAc(b1-3)Gal(b1-4)GlcNAc(b1-3)Gal(b1-4)GlcNAc(b1-2)Man(a1-6)]Man(b1-4)GlcNAc(b1-4)GlcNAc
# Outline: (§1)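 The binding signal is a Z-score computed within each array. Data were drawn from 3228 arrays in the Consortium for Functional Glycomics database, restricted to those with a known protein sequence. Scores were averaged over arrays of the same protein sequence at different concentrations or buffers, and over linkers, and negative values can be taken as non-binding.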
# [2] = biological target: Gal(b1-4)GlcNAc(b1-3)[GlcNAc(b1-6)]Gal(b1-4)GlcNAc
# Outline: as §1
# [3] = biological target: Gal(b1-4)GlcNAc(b1-6)Gal(b1-4)GlcNAc
# Outline: as §1
# [4] = biological target: Gal(b1-4)GlcNAc(b1-6)[Gal(b1-4)GlcNAc(b1-3)]GalNAc
# Outline: as §1
# Gal3S(b1-3)GlcNAc = biological target: Gal3S(b1-3)GlcNAc
# Outline: as §1
# Gal3S(b1-4)Glc = biological target: Gal3S(b1-4)Glc
# Outline: as §1
# Gal3S(b1-4)GlcNAc6S = biological target: Gal3S(b1-4)GlcNAc6S
# Outline: as §1
# Gal6S(b1-4)Glc6S = biological target: Gal6S(b1-4)Glc6S
# Outline: as §1
# [5] = biological target: GalNAc(a1-3)GalNAc(a1-3)Gal(a1-4)Gal(b1-4)GlcNAc
# Outline: as §1
# [6] = biological target: GalNAc(b1-3)Gal(a1-4)Gal(b1-4)GlcNAc(b1-3)Gal(b1-4)Glc
# Outline: as §1
# [7] = biological target: GlcNAc(b1-2)[GlcNAc(b1-4)]Man(a1-3)[GlcNAc(b1-2)Man(a1-6)]Man(b1-4)GlcNAc(b1-4)GlcNAc
# Outline: as §1
# GlcNAc(b1-3)Gal = biological target: GlcNAc(b1-3)Gal
# Outline: as §1
# [8] = biological target: GlcNAc(b1-3)Gal(b1-4)GlcNAc(b1-3)Gal(b1-4)GlcNAc(b1-3)Gal(b1-4)GlcNAc(b1-3)Gal(b1-4)GlcNAc(b1-2)[GlcNAc(b1-3)Gal(b1-4)GlcNAc(b1-3)Gal(b1-4)GlcNAc(b1-3)Gal(b1-4)GlcNAc(b1-3)Gal(b1-4)GlcNAc(b1-6)]Man(a1-6)[GlcNAc(b1-3)Gal(b1-4)GlcNAc(b1-3)Gal(b1-4)GlcNAc(b1-3)Gal(b1-4)GlcNAc(b1-3)Gal(b1-4)GlcNAc(b1-2)Man(a1-3)]Man(b1-4)GlcNAc(b1-4)[Fuc(a1-6)]GlcNAc
# Outline: as §1
# Kdn(a2-3)Gal(b1-4)Glc = biological target: Kdn(a2-3)Gal(b1-4)Glc
# Outline: as §1
# [9] = biological target: Man(a1-2)Man(a1-3)[Man(a1-2)Man(a1-6)]Man(a1-6)[Man(a1-2)Man(a1-2)Man(a1-3)]Man
# Outline: as §1
# [10] = biological target: Man(a1-2)Man(a1-6)[Man(a1-3)]Man(a1-6)[Man(a1-2)Man(a1-2)Man(a1-3)]Man(b1-4)GlcNAc(b1-4)GlcNAc
# Outline: as §1
# [11] = biological target: Man(a1-3)[Man(a1-6)]Man(a1-6)[Man(a1-2)Man(a1-3)]Man(b1-4)GlcNAc(b1-4)GlcNAc
# Outline: as §1
# [12] = biological target: Neu5Ac(a2-3)Gal(b1-3)GlcNAc(b1-3)Gal(b1-4)GlcNAc
# Outline: as §1
# [13] = biological target: Neu5Ac(a2-3)Gal(b1-4)GlcNAc(b1-3)Gal(b1-4)GlcNAc(b1-3)Gal(b1-4)GlcNAc
# Outline: as §1
# [14] = biological target: Neu5Ac(a2-3)Gal(b1-4)GlcNAc(b1-3)GalNAc
# Outline: as §1
# [15] = biological target: Neu5Ac(a2-3)[GalNAc(b1-4)]Gal(b1-4)Glc
# Outline: as §1
# [16] = biological target: Neu5Ac(a2-6)Gal(b1-4)GlcNAc(b1-2)Man(a1-3)[GlcNAc(b1-2)Man(b1-4)GlcNAc(b1-2)Man(a1-6)]Man(b1-4)GlcNAc(b1-4)GlcNAc
# Outline: as §1
# [17] = biological target: Neu5Ac(a2-6)Gal(b1-4)GlcNAc(b1-2)Man(a1-3)[Neu5Ac(a2-3)Gal(b1-4)GlcNAc(b1-2)Man(a1-6)]Man(b1-4)GlcNAc(b1-4)GlcNAc
# Outline: as §1
# [18] = biological target: Neu5Ac(a2-6)Gal(b1-4)GlcNAc(b1-2)Man(a1-6)[GlcNAc(b1-2)Man(a1-3)]Man(b1-4)GlcNAc(b1-4)GlcNAc
# Outline: as §1
# [19] = biological target: Neu5Ac(a2-6)Gal(b1-4)GlcNAc(b1-3)Gal(b1-4)GlcNAc(b1-2)Man(a1-3)[Neu5Ac(a2-6)Gal(b1-4)GlcNAc(b1-3)Gal(b1-4)GlcNAc(b1-2)Man(a1-6)]GalNAc
# Outline: as §1
# [20] = biological target: Neu5Ac(a2-6)GalNAc(b1-4)GlcNAc6S
# Outline: as §1
# [21] = biological target: Neu5Ac(a2-6)GlcNAc(b1-4)GlcNAc(b1-4)GlcNAc
# Outline: as §1
# [22] = biological target: Neu5Gc(a2-8)Neu5Gc(a2-3)Gal(b1-4)GlcNAc(b1-3)Gal(b1-4)GlcNAc
# Outline: as §1
binder,measurement,setting,value
B1,glycan array binding signal (z-score),[1],9.39
same,glycan array binding signal (z-score),[2],0.555
same,glycan array binding signal (z-score),[3],-0.17
same,glycan array binding signal (z-score),[4],-0.275
same,glycan array binding signal (z-score),Gal3S(b1-3)GlcNAc,0.996
same,glycan array binding signal (z-score),Gal3S(b1-4)Glc,-0.132
same,glycan array binding signal (z-score),Gal3S(b1-4)GlcNAc6S,4.06
same,glycan array binding signal (z-score),Gal6S(b1-4)Glc6S,-0.299
same,glycan array binding signal (z-score),[5],0.672
same,glycan array binding signal (z-score),[6],-0.036
same,glycan array binding signal (z-score),[7],-0.323
same,glycan array binding signal (z-score),GlcNAc(b1-3)Gal,-0.323
same,glycan array binding signal (z-score),[8],2.32
same,glycan array binding signal (z-score),Kdn(a2-3)Gal(b1-4)Glc,-0.315
same,glycan array binding signal (z-score),[9],-0.311
same,glycan array binding signal (z-score),[10],-0.321
same,glycan array binding signal (z-score),[11],-0.263
same,glycan array binding signal (z-score),[12],0.431
same,glycan array binding signal (z-score),[13],0.554
same,glycan array binding signal (z-score),[14],-0.265
same,glycan array binding signal (z-score),[15],-0.302
same,glycan array binding signal (z-score),[16],0.913
same,glycan array binding signal (z-score),[17],-0.259
same,glycan array binding signal (z-score),[18],-0.323
same,glycan array binding signal (z-score),[19],5.41
same,glycan array binding signal (z-score),[20],-0.291
same,glycan array binding signal (z-score),[21],-0.318
same,glycan array binding signal (z-score),[22],-0.282

# From the supplement of paper PMC8728848
